# From the supplement of paper PMC10849652
# Of roughly 8,800 targets only a part is listed; those with a hit were picked by preference. About 0.5% of all pairs of compound and target were hits. Unmarked numbers belong to inactive results.
# Columns and labels:
# Assay in all cases: log2 fold change, soluble protein after heating vs DMSO (PISA); higher = thermal stabilisation; K562 lysate, 10 uM; active = over 0.2 and 3.5 SD of the protein, either way, in both replicates (recomputed)
# lapatinib = compound: CS(=O)(=O)CCNCc1ccc(-c2ccc3ncnc(Nc4ccc(OCc5cccc(F)c5)c(Cl)c4)c3c2)o1 [lapatinib]
# How it was run: (§1)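 Values give the log-two fold change in thermal stability against solvent controls, from duplicates. Crude K562 extract at 1 mg/mL protein, made by dounce homogenisation in PBS pH 7.4 with 1 mM MgCl2, was treated with 10 μM compound for 30 min. After 3 min heating across 48°C-58°C, aliquots were pooled, adjusted to 0.5% NP-40 at 4°C and centrifuged at 21,000xg for 90 min. The supernatant was measured by TMTpro 16plex LC-MS/MS with channel sums equalised.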
# pictilisib = compound: CS(=O)(=O)N1CCN(Cc2cc3nc(-c4cccc5[nH]ncc45)nc(N4CCOCC4)c3s2)CC1 [pictilisib]
# How it was run: as §1
# crizotinib = compound: C[C@@H](Oc1cc(-c2cnn(C3CCNCC3)c2)cnc1N)c1c(Cl)ccc(F)c1Cl [crizotinib]
# How it was run: as §1
# [1] = compound: C[C@H](C1=CC=C(C=C1)C(=O)NC2=C3C=CNC3=NC=C2)N
# How it was run: as §1
# duvelisib = compound: C[C@H](Nc1ncnc2nc[nH]c12)c1cc2cccc(Cl)c2c(=O)n1-c1ccccc1 [duvelisib]
# How it was run: as §1
# gandotinib = compound: Cc1cc(Nc2cc(CN3CCOCC3)c3nc(C)c(Cc4ccc(Cl)cc4F)n3n2)n[nH]1 [gandotinib]
# How it was run: as §1
# tozasertib = compound: Cc1cc(Nc2cc(N3CCN(C)CC3)nc(Sc3ccc(NC(=O)C4CC4)cc3)n2)n[nH]1 [tozasertib]
# How it was run: as §1
# doramapimod = compound: Cc1ccc(-n2nc(C(C)(C)C)cc2NC(=O)Nc2ccc(OCCN3CCOCC3)c3ccccc23)cc1 [doramapimod]
# How it was run: as §1
# bafetinib = compound: Cc1ccc(NC(=O)c2ccc(CN3CC[C@H](N(C)C)C3)c(C(F)(F)F)c2)cc1Nc1nccc(-c2cncnc2)n1 [bafetinib]
# How it was run: as §1
# [2] = compound: Cc1cccc(CC(=O)N2CCc3c2ccc(-c2cn(C)c4ncnc(N)c24)c3F)n1
# How it was run: as §1
# nilotinib = compound: Cc1cn(-c2cc(NC(=O)c3ccc(C)c(Nc4nccc(-c5cccnc5)n4)c3)cc(C(F)(F)F)c2)cn1 [nilotinib]
# How it was run: as §1
# [3] = compound: Cc1nc(Nc2n[nH]c3c2CN(C(=O)N[C@H](CN(C)C)c2ccccc2)C3(C)C)c2sccc2n1
# How it was run: as §1
# dasatinib = compound: Cc1nc(Nc2ncc(C(=O)Nc3c(C)cccc3Cl)s2)cc(N2CCN(CCO)CC2)n1 [dasatinib]
# How it was run: as §1
# [4] = compound: Cc1ncc(-c2ccnc(Nc3ccc(S(C)(=O)=O)cc3)n2)n1C(C)C
# How it was run: as §1
# [5] = compound: Cn1cc(-c2ccc3c(c2)CCN3C(=O)Cc2cccc(C(F)(F)F)c2)c2c(N)ncnc21
# How it was run: as §1
# quisinostat = compound: Cn1cc(CNCC2CCN(c3ncc(C(=O)NO)cn3)CC2)c2ccccc21 [quisinostat]
# How it was run: as §1
# tipifarnib = compound: Cn1cncc1[C@@](N)(c1ccc(Cl)cc1)c1ccc2c(c1)c(-c1cccc(Cl)c1)cc(=O)n2C [tipifarnib]
# How it was run: as §1
# [6] = compound: NC(=O)Nc1cc(-c2cccc(F)c2)sc1C(=O)N[C@H]1CCCNC1
# How it was run: as §1
# [7] = compound: NC(=O)c1cnc(N[C@@H]2CCCC[C@@H]2N)nc1Nc1cccc(-n2nccn2)c1
# How it was run: as §1
# [8] = compound: NC1(c2ccc(-c3nc4ccn5c(=O)[nH]nc5c4cc3-c3ccccc3)cc2)CCC1
# How it was run: as §1
# Sequence of UniProt O75911 (O75911 whole entry, looked up): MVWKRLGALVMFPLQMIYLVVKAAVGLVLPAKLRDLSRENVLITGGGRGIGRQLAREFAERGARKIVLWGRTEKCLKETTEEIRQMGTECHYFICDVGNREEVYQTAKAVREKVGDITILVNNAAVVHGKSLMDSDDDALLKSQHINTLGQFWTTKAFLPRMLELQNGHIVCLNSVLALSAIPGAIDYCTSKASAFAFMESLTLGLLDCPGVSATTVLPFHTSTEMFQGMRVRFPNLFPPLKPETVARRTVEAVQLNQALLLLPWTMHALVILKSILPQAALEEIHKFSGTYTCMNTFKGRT
# Sequence of UniProt Q96BY6 (Q96BY6 whole entry, looked up): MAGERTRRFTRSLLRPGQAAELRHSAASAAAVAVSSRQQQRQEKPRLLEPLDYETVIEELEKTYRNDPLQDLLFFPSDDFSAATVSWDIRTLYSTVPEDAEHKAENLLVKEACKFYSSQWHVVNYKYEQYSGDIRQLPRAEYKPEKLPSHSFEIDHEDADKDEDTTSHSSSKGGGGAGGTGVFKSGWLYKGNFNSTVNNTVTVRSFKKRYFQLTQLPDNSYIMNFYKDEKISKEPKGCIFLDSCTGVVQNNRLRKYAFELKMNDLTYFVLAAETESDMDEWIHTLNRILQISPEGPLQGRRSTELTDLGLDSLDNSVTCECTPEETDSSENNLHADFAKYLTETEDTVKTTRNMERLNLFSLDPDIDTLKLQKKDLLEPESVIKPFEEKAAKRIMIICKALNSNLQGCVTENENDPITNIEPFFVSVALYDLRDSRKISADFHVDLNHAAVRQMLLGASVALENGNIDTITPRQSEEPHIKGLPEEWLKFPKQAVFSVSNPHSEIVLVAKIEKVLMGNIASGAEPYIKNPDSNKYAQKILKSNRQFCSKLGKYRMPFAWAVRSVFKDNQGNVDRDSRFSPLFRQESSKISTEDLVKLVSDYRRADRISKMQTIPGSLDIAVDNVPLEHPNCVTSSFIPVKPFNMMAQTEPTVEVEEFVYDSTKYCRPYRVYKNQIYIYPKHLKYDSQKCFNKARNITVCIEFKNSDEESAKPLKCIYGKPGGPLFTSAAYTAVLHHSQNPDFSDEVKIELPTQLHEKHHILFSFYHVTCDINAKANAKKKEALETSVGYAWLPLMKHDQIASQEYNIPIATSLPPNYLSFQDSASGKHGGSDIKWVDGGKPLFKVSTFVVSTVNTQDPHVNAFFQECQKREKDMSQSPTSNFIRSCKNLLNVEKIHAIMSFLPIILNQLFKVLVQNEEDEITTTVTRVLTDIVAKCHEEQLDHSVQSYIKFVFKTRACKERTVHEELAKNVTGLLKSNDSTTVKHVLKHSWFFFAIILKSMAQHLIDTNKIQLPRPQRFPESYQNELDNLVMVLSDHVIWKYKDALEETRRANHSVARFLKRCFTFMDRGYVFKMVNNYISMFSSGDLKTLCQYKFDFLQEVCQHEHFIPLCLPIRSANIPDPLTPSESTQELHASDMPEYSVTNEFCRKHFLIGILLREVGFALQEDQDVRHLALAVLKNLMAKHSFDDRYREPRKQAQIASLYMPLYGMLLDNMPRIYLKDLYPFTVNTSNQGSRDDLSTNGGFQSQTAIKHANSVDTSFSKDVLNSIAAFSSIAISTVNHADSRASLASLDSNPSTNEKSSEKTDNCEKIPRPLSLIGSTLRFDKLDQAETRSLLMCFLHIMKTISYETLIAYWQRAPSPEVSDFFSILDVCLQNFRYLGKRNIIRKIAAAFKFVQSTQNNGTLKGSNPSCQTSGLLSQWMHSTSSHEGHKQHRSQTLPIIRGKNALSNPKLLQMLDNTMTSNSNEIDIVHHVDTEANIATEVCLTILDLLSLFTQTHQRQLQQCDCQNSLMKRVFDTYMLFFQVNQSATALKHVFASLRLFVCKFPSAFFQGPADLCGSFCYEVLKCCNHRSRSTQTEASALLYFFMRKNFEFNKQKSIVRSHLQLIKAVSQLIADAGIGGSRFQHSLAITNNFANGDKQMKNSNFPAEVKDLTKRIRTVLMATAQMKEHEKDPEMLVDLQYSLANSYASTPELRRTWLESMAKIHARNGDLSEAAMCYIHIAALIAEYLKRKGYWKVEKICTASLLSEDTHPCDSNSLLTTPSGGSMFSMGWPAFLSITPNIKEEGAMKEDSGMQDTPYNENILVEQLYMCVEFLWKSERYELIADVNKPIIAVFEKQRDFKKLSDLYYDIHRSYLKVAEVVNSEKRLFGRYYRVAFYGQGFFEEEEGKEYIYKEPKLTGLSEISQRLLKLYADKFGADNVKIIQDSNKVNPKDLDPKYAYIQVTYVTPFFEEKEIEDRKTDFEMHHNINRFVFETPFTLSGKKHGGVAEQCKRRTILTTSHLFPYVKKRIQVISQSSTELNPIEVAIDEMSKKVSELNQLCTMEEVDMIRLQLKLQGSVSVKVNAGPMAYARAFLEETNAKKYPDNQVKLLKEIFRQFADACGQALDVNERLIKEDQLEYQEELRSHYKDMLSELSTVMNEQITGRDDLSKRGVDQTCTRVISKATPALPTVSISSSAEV
# Sequence of UniProt Q99704 (Q99704 whole entry, looked up): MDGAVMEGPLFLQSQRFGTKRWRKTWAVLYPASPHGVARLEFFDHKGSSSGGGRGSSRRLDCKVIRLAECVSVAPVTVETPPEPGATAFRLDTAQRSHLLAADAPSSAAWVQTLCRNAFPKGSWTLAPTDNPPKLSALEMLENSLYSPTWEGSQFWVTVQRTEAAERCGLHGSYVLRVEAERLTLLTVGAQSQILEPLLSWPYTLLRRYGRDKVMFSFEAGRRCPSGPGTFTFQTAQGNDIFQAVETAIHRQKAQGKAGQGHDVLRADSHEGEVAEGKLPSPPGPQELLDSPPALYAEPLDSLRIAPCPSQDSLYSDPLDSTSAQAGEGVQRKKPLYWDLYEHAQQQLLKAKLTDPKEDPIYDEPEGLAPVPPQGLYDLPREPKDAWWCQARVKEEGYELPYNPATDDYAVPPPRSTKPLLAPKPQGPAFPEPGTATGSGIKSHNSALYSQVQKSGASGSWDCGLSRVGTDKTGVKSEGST
# Sequence of UniProt P09543 (P09543 whole entry, looked up): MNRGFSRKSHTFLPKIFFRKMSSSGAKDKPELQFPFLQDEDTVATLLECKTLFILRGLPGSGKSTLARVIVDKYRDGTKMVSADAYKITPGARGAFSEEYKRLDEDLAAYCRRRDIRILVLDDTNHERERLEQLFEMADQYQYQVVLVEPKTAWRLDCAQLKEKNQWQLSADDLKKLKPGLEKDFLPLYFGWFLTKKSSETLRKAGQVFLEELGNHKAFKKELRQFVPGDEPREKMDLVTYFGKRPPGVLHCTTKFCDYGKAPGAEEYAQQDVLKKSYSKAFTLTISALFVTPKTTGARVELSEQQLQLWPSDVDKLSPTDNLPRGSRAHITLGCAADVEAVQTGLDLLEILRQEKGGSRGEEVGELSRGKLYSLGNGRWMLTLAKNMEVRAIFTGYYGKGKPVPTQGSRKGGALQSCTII
# Sequence of UniProt P26374 (P26374 whole entry, looked up): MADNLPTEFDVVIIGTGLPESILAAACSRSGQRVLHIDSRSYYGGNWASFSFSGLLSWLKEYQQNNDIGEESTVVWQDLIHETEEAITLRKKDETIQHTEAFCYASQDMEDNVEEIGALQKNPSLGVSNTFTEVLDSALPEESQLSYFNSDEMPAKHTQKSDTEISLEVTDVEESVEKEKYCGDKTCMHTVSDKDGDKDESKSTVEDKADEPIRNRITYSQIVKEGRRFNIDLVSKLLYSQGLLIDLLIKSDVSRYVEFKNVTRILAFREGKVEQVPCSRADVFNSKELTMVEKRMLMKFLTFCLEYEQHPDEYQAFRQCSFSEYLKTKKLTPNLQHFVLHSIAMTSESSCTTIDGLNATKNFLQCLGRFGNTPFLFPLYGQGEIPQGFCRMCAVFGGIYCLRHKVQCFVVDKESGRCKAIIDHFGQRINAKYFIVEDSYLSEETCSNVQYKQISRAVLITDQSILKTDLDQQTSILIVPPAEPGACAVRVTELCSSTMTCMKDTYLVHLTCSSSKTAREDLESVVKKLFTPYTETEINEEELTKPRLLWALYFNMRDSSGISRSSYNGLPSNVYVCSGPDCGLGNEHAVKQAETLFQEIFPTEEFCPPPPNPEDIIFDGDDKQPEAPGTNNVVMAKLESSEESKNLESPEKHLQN
# Sequence of UniProt P19784 (P19784 whole entry, looked up): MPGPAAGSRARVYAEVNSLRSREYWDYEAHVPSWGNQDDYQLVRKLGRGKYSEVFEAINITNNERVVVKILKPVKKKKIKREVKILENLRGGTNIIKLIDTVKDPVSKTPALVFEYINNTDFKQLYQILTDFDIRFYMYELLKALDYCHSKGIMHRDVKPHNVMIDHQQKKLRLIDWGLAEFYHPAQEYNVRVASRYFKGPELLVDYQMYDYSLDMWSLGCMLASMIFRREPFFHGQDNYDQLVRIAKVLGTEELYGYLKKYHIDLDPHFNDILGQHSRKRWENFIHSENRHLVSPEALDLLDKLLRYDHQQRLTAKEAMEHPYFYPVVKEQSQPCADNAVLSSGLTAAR
# Sequence of UniProt Q8NI60 (Q8NI60 whole entry, looked up): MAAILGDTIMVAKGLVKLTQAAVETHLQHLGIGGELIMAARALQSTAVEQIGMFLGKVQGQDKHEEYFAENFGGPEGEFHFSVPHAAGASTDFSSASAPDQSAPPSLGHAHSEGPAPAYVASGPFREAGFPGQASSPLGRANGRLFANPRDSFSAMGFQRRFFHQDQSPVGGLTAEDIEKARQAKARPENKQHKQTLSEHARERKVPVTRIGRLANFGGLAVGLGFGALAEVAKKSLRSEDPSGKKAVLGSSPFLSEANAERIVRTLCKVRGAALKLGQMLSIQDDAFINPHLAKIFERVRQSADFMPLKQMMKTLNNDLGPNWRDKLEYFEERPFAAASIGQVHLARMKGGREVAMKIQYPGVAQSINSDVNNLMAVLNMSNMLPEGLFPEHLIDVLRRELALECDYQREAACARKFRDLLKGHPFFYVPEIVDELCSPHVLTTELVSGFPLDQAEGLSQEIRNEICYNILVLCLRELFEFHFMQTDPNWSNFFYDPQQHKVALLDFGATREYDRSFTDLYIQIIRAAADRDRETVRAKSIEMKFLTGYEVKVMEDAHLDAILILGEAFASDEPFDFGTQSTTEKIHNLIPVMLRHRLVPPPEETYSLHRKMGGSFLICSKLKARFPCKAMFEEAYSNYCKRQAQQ
Target,log2 fold change (lapatinib),log2 fold change (pictilisib),log2 fold change (crizotinib),log2 fold change [1],log2 fold change (duvelisib),log2 fold change (gandotinib),log2 fold change (tozasertib),log2 fold change (doramapimod),log2 fold change (bafetinib),log2 fold change [2],log2 fold change (nilotinib),log2 fold change [3],log2 fold change (dasatinib),log2 fold change [4],log2 fold change [5],log2 fold change (quisinostat),log2 fold change (tipifarnib),log2 fold change [6],log2 fold change [7],log2 fold change [8]
DDX20 (UniProt Q9UHI6),-0.041,0.024,-0.088,0.029,0.008,-0.137,-0.065,0.015,-0.016,0.054,-0.009,0.008,-0.054,0.003,0.058,-0.058,-0.01,0.095,0.03,-0.024
CIP2A (UniProt Q8TCG1),-0.02,-0.045,-0.101,-0.049,0.012,-0.218,0,0.005,-0.047,0.103,-0.006,0.02,-0.107,0.024,0.054,-0.123,0.01,0.019,0.032,-0.014
DHRS3 (UniProt O75911),0.02,-0.051,-0.024,-0.044,-0.025,0.059,-0.043,0.035,-0.032,0.011,0.007,0.005,0.23 (active),-0.028,0.024,-0.031,0.06,0.019,-0.078,-0.044
CSNK2A2 (UniProt P19784),-0.116,0.057,-0.071,0.099,-0.02,-0.1,-0.035,-0.015,0.009,-0.041,-0.031,0.195,-0.039,0.254,-0.004,0.001,-0.014,0.094,0.018,-0.003
DNM2 (UniProt P50570),-0.003,0.022,-0.013,0.021,-0.007,-0.076,0.001,0.033,-0.011,0.035,0,-0.015,-0.045,-0.016,0.028,0.016,0.011,0.034,0.037,0.009
DOK1 (UniProt Q99704),0.01,-0.026,0.007,-0.056,-0.002,0.042,0.008,0.044,-0.006,-0.001,-0.019,0.05,0.014,-0.103,0.023,-0.032,0.048,0.07,-0.055,0.018
DHCR7 (UniProt Q9UBM7),-0.092,-0.039,-0.103,-0.024,0.067,-0.215 (active),-0.01,0.002,0.024,0.013,-0.013,0.016,0.011,0,0.013,0.234,0.015,0.029,0.008,0.047
CHUK (UniProt O15111),0.001,-0.031,-0.067,0.112,0.036,-0.067,0.024,0.008,-0.001,-0.048,-0.029,0.015,-0.091,0.035,0.059,-0.131,-0.015,0.078,-0.006,-0.116
CUEDC2 (UniProt Q9H467),0.018,-0.119,0.001,0.528 (active),-0.009,-0.026,-0.055,0.022,-0.073,-0.082,-0.038,0.055,0.015,0.028,0.009,-0.046,0.009,-0.012,-0.021,0.016
CMIP (UniProt Q8IY22),0.002,-0.013,-0.001,0.046,-0.035,-0.062,0.017,-0.094,-0.064,0.002,-0.034,0.023,-0.063,0.016,0.008,-0.052,-0.045,0.075,-0.008,-0.036
DOCK10 (UniProt Q96BY6),-0.025,-0.024,-0.461,-0.641 (active),0.003,0.231,0,0.137,-0.226,0.379,-0.046,-0.008,-0.086,-0.081,0.025,-0.636 (active),-0.129,-0.011,0.029,-0.086
CNP (UniProt P09543),0.014,0.015,-0.023,0.002,-0.002,-0.047,0.012,0.039,-0.026,0.022,0.033,0.023,-0.047,-0.007,0.003,-0.028,-0.055,-0.009,-0.007,-0.009
CHML (UniProt P26374),-0.006,-0.003,0.022,-0.012,0.006,0.013,-0.004,-0.025,0.094,0.004,-0.001,0.013,0.035,-0.011,-0.001,0,-0.031,-0.015,-0.008,0.002
COQ8A (UniProt Q8NI60),0.004,0.025,0.106,-0.078,-0.095,0.126,0.023,-0.059,0.041,-0.042,0.091,-0.013,0.394,-0.211,-0.05,0.082,0.032,0.051,0.348,0.004
DEF6 (UniProt Q9H4E7),-0.021,0.057,-0.095,-0.049,0.013,0.032,0.009,0,0.151,0.188,-0.058,0.046,-0.034,0.033,0.006,-0.044,0.027,0.067,0.044,-0.01
DAZAP1 (UniProt Q96EP5),0.017,-0.043,0.073,0.035,0.015,0,0.064,0.003,0.243,-0.04,-0.066,0.04,0.015,0.044,-0.016,0.118,-0.039,0.005,0.01,-0.008
